Screens as filed in PubChem.
LmPK inh – LmPK (Leishmania mexicana) enzyme inhibition; Q27686; purified LmPK, Kinase-Glo ATP luminescence, 1 h; Potency, µM (series often up to 57.5 µM), for the others: top-dose activity change, negative = inhibition, most hits filed as inhibitors; actives 0.37% (n = 290,000); further: potency means the concentration at half of the fitted maximal effect; on the % scale 0 is the no-effect control and ±100 the full control effect
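Kinase-Glo luminescence read after 1 h RT reaction of 0.1 nM LmPK with 0.5 mM PEP and 0.1 mM ADP. Activity scaled between uninhibited and enzyme-free controls.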
FBPA Giardia inh – blocks Giardia fructose-bisphosphate aldolase activity; actives 0.71% (n = 290,000); Potency, µM (titrated, usually from 59.6 µM), for inactives: at the highest dose activity, negative = inhibition, most hits filed as inhibitors; A8B2U2; purified Giardia FBPA; further: potency means the concentration at half of the fitted maximal effect; on the % scale 0 is the no-effect control and ±100 the full control effect; nearly all actives have a fitted effect of over 55% in size
Target sequence (A8B2U2 whole entry, looked up): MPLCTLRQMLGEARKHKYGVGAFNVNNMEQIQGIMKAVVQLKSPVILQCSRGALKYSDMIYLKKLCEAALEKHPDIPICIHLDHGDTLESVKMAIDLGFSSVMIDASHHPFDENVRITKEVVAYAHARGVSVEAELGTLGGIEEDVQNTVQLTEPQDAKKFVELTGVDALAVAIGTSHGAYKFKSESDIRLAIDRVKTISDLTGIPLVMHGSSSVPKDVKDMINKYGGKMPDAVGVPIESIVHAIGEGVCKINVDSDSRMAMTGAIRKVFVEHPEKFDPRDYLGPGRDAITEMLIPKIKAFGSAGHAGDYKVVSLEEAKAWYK
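40 nM FBPA preincubated 10 min at RT with compound (up to 57.5 uM final), then substrate plus GAPDH/TPI/NAD/arsenate coupling and diaphorase/resazurin added. Fluorescence read after 20 min at RT, 525/598 nm.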
TbPYK inhibitor – T. brucei pyruvate kinase inhibition; TbPYK enzyme, Kinase-Glo Plus ATP luminescence, 45 min; Potency, µM (titrated, usually from 76.8 µM), inactives show at the top dose activity, negative = inhibition, most hits filed as inhibitors; actives 0.12% (n = 410,000); further: potency means the concentration at half of the fitted maximal effect; on the % scale 0 is the no-effect control and ±100 the full control effect; nearly all actives have a fitted effect of over 50% in size
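T. brucei PYK with substrate was exposed to pin-transferred compounds across a concentration series, then started with 130 uM ADP (final). After 45 min at room temperature, Kinase-Glo Plus luminescence was read, normalized and curve-fitted.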
Shiga toxin inh – blocks Shiga toxin action in Vero cells; Vero cells, Shiga toxin protein synthesis inhibition reporter; inhibition, % at 38.7 µM; actives 9.2% (n = 290,000); AID 2315; in the data active means inhibition mostly above about 28%, no sharp cut-off; inactive means mostly below about 43%; further: 0% is about no effect
Cycloheximide cs – counter-screen hit for Shiga toxin inhibitors, cycloheximide; cell reporter, cycloheximide protein synthesis inhibition counterscreen; AID 2314; max response, %; actives 12% (n = 300,000); in the data active means max response mostly above about 13%, no sharp cut-off; inactive means mostly below about 14%; further: read at 38.3 µM for the half of the compounds with a filed dose; 0% is about no effect
Sm TGR block – blocks Schistosoma mansoni thioredoxin glutathione reductase | purified TGR, DTNB reduction, TNB absorbance 405 nm | actives 3% (n = 360,000) | Potency, µM (top dose mostly 114 µM), inactives show at the highest dose activity change, negative = inhibition, most hits filed as inhibitors; further: potency means the concentration at half of the fitted maximal effect; on the % scale 0 is the no-effect control and ±100 the full control effect; nearly all actives have a fitted effect of over 60% in size
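TGR 20 nM + NADPH 100 uM (dispensed conc.), cpd preinc 15 min RT; start with NADPH (500 uM addition) then DTNB (15 mM addition). Kinetic TNB absorbance, 405 nm filter. Four-parameter Hill fit across titration.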
An asterisk follows results filed as active; i = inactive; ? = inconclusive; · = no result given; [ ] = remark or other dose. The entries come from a sample that favours hits as a whole. Unless noted, the call rests on the fitted dose curve; in most records, active means well fitted curve in the direction sought with a large enough effect; inconclusive means small, poorly fitted or top-dose-only effect, or another doubt; inactive means no such curve, though single readings can be large; an effect the other way counts as inactive or inconclusive.

SMILES | LmPK inh | FBPA Giardia inh | TbPYK inhibitor | Shiga toxin inh | Cycloheximide cs | Sm TGR block
CC(=O)Nc1ccc(NC(=O)C(C)OC(=O)C2(c3ccccc3F)CCCC2)cc1 (stereo not drawn) | · | · | 3% | · | · | 3%
Cc1cc(C)c2nc(NNC(=O)c3cc(=O)c4ccccc4o3)sc2c1 | 5% | -5% | ? | 28 | 19* | -2%
CCOc1ccc(OCC)c(NC(=O)C2CCCN(S(=O)(=O)c3cc(Br)cc4c3N(C(=O)CC)CC4)C2)c1 (stereo not drawn) | · | · | 4% | · | · | 5%
COC(=O)C1=C(C)NC(=S)NC1c1ccc(-c2cc(Cl)ccc2Cl)o1 (stereo not drawn) | 0% | -6% | -18% | 12 | 1 | 13µM*
CCc1ccccc1N1C(=O)CC(Sc2nccc(C)n2)C1=O (stereo not drawn) | -3% | -8% | 5% | -2 | -3 | 40µM*
Cc1ccc(NC(=S)NNC(=O)c2nn(C)c(C)c2Cl)cc1 | 0% | 13% | -10% | 93* | 36* | 13%
C=CCOC(=O)c1sc(NC(=O)c2ccco2)nc1C | -26% | 2% | -8% | 128* | 28* | -32%
CC(C)CSC1=NSC2=NC(=O)/C(=C\c3coc4ccccc4c3=O)C(=N)N12 | 4% | -4% | -7% | 71* | 27* | -32%
CN(Cc1ccc(Cl)cc1)C(=O)c1ccc2ccccc2n1 | 0% | -1% | 0% | -8 | -3 | -2%
CC(=O)n1cc(CO)c2ccccc21 | -3% | 14% | 6% | -4 | 2 | -14%
O=C(CC(=O)c1ccccc1)Nc1ccc2c(c1)OCCO2 | -15% | 1% | -14% | 74* | 43* | -7%
Cc1ccc(C(=O)ONC(=O)c2ccc(Cl)cc2)cc1[N+](=O)[O-] | -2% | 4% | 31% | 34* | 21* | -24%
CN(C)c1ccc(/C=C/C=C2/C(=O)NC(=O)N(c3ccccc3)C2=O)cc1 | 13µM* | -21% | ? | 12 | -2 | ?
COc1cc(O)cc2cc3c(c(O)c12)C(=O)CC(C)(O)O3 (stereo not drawn) | -4% | ? | -15% | 37* | 35* | -5%
COc1ccc(C(=O)O/N=C(\N)c2ccccc2Cl)cc1OC | 2% | -2% | -14% | 159* | 33* | -12%
c1ccc(-n2c(SCc3nc(-c4cccs4)no3)nnc2-c2ccco2)cc1 | -10% | -30% | 5% | 25 | 21 | 45µM*
O=C(O/N=C/c1ccc(Br)cc1)c1ccc(F)cc1 | · | · | -5% | · | · | ·
O=C(C1CCC1)N1CCC(O)(c2cccc(F)c2)CC1 | 9% | 12% | 1% | -3 | -5 | -1%
Cc1cc(N2CCOCC2)nc(SCC(=O)c2ccccc2)n1 | 1% | 0% | -8% | 96* | 51* | 0%
Cc1cc(C)c(CSc2nnc(C)n3c2cc2occc23)c(C)c1 | · | · | -7% | · | · | 2%
O=[N+]([O-])C(/C=C(\Cl)[N+](=O)[O-])=C1N(Cc2ccc(Cl)nc2)CCN1Cc1ccc(Cl)nc1 | 1% | -12% | -11% | 16 | 7 | -34%
N/C(Cc1ccc(Cl)cc1Cl)=N\OC(=O)c1ccccc1 | 3% | 0% | -2% | 32* | 19* | 1%
Clc1ccc2nc(COc3ccccc3)[nH]c2c1 | 5% | -8% | 1% | · | 34* | 1%
COc1ccc(NC(=S)NNC(=O)c2cccs2)cc1 | 3% | 1% | -13% | 46* | 27* | 0%
CNC(=O)c1cc2cc(OC)ccc2oc1=O | 3% | -3% | -8% | -8 | -2 | -8%
SMILES | LmPK inh | FBPA Giardia inh | TbPYK inhibitor | Shiga toxin inh | Cycloheximide cs | Sm TGR block
CC(C)c1ccc(NC(=S)NNC(=O)c2cccs2)cc1 | -1% | 14% | 0% | 72* | 42* | 8%
Cc1oc(-c2ccc(Cl)cc2)cc1C(=O)O | -6% | 9% | -5% | 46 | 43* | 0%
[O-]c1c[n+](-c2ccccc2)no1 | 0% | 0% | -7% | 6 | 1 | -10%
O=c1c(-c2ccc(Cl)cc2)nc2cnc(Nc3ccccc3)nc2n1C[C@H]1CCCO1 | · | 7% | · | · | · | ·
O=C(COC(=O)c1cccc(NC(=O)c2ccco2)c1)c1ccc(Br)cc1 | -9% | 0% | · | 117* | 80* | -21%
COc1ccc(NC(=O)Nc2ccccc2OCc2cc(=O)n3ccccc3n2)c(OC)c1 | · | · | 5% | · | · | -4%
Cc1ccc(S(=O)(=O)N/N=C\c2ccc([N+](=O)[O-])o2)cc1 | -1% | -16% | -17% | -7 | 10 | 20µM*
Cc1ccc2nc(NC(=O)CSc3nccn3Cc3ccc(Cl)cc3)sc2c1 | · | · | -2% | · | · | 1%
CS/C(N)=N/N=C/c1ccc2c(c1)OCO2 | ? | 3% | -12% | 71* | 25* | -2%
Cc1ccc(C)c(C(=O)COC(=O)c2cccc(N3C(=O)c4c(C)nc5ccccc5c4C3=O)c2)c1 | 0% | 3% | 6% | 94* | 46* | -3%
Cc1ccc(Nc2nc(Cl)nc(NC(C)(C)C)n2)cc1 | 5% | 1% | 0% | 60* | 54* | 2%
COc1ccc2cc(C(=O)/C=C/c3cc(OC)c(O)c(OC)c3)ccc2c1 | -1% | · | 0% | 39 | 16 | -35%
CC(C)OC(=O)Nc1ccc2nc(-c3cscn3)[nH]c2c1 | · | · | -13% | · | · | ·
O=C(Nc1ccc(Cl)cc1F)C1CC1c1ccccc1 (stereo not drawn) | 4% | -4% | 1% | · | 14 | 0%
Cc1ccccc1NC(=O)CSc1ncc2c(n1)-c1ccccc1N(C)S2(=O)=O | · | · | 1% | · | · | -4%
CCN(C(=O)C1CCCN(S(=O)(=O)c2c(C)noc2/C=C/N(C)C)C1)c1cccc(C)c1 (stereo not drawn) | · | · | -1% | · | · | -4%
CCCCC/C=C\C[C@@H](O)/C=C/C=C/C=C/[C@@H](O)CCCC(=O)O | · | 6% | · | · | · | ·
O=C(NCc1ccncc1)c1cn(-c2ccccc2)nc1-c1cccnc1 | 6% | 6% | 0% | -9 | -5 | -6%
COC(=O)[C@@]1(Cc2ccc(F)cc2)[C@H]2c3cc(C(=O)N4CCCC4)n(Cc4c(CO)[nH]cc(C)c4=O)c3C[C@H]2CN1C(=O)c1ccccc1 | · | -5% | · | · | · | ·
COc1cccc(CN2CC(C(=O)NCCc3ccc(C)o3)CCC2=O)c1 (stereo not drawn) | -3% | · | 2% | 13 | -1 | 13µM*
CC1CCc2c(cnc3ncnn23)C1 (stereo not drawn) | 5% | 1% | 4% | -1 | -3 | 9%
CCc1ccccc1NC(=O)CN(c1cc(C(F)(F)F)ccc1Cl)S(=O)(=O)c1ccccc1 | · | · | 1% | · | · | -6%
COc1ccccc1N(C(=O)Cn1nnc(-c2ccc(C)o2)n1)C(C(=O)NC1CCCC1)c1ccncc1 (stereo not drawn) | 0% | 5% | -7% | -6 | -2 | -5%
O=C(NCCc1ccccn1)c1ccc(OC2CCN(CCc3ccccc3)CC2)cc1 | -10% | · | 0% | 65* | 42* | 51%
CC(/C=N/n1c(-c2ccccc2)n[nH]c1=S)=C\c1ccco1 | -16% | 3% | ? | -11 | -1 | ?
